Experimental data reported in PubChem BioAssay (EPA / NIEHS).
Values joined by “and” are separate entries in the source; they are usually repeats but may differ in a detail not shown here. Identical values can stand only once. A structure can be active in one record and inactive in another. Active and inactive are the calls of the source. How the source made its calls: active means hit-call score of the fitted dose curve at least 0.9, where 1 is the maximum; inactive means score below 0.9.

How the values were obtained:
[1] = read-out: TIMP metallopeptidase inhibitor 2 (TIMP2), TIMP2 (gene 7077); experiment: BSK_KF3CT_TIMP2: BioMAP Diversity Plus: KF3CT Assay for TIMP metallopeptidase inhibitor 2 (TIMP2) Biomarker Activity (AID 2283071); settings: primary human keratinocytes with fibroblasts; actives raise or lower the signal
Summary of the method: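 Chemicals were dosed onto human skin primary co-cultures of keratinocytes and foreskin fibroblasts, and TIMP-2 was measured by ELISA after 24 hours. Activity in either direction was fitted relative to DMSO.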

[2] = read-out: Transforming growth factor beta 1 (TGFb1), TGFB1 (gene 7040); experiment: BSK_KF3CT_TGFb1: BioMAP Diversity Plus: KF3CT Assay for Transforming growth factor beta 1 (TGFb1) Biomarker Activity (AID 2283072); settings: primary human keratinocytes with fibroblasts; actives raise or lower the signal
Summary of the method: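 KF3CT co-culture (keratinocytes + fibroblasts), 24 h exposure → TGF-b1 ELISA → bidirectional fit, DMSO = baseline. Parallel SRB total-protein staining (0.1% SRB, 10% TCA fixation, 560 nm) for cytotoxicity.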

[3] = read-out: C-C motif chemokine 2 (Homo sapiens) (UniProt P13500); experiment: BSK_KF3CT_MCP1: BioMAP Diversity Plus: KF3CT Assay for Monocyte Chemoattractant Protein 1 (MCP1/CCL2) Biomarker Activity (AID 2283073); settings: primary human keratinocytes with fibroblasts; actives raise or lower the signal
Summary of the method: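 ELISA readout of MCP-1 after 24 h chemical dosing of a human skin primary co-culture of keratinocytes and foreskin fibroblasts. Activity was fitted in both directions against DMSO.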

[4] = read-out: Matrix Metallopeptidase 9 (MMP9), MMP9 (gene 4318); experiment: BSK_KF3CT_MMP9: BioMAP Diversity Plus: KF3CT Assay for Matrix Metallopeptidase 9 (MMP9) Biomarker Activity (AID 2283074); settings: primary human keratinocytes with fibroblasts; actives raise or lower the signal;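 on AC50: MMP9 protein level quantified by ELISA in the co-culture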
Summary of the method: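 MMP-9 quantified by ELISA after 24 h chemical treatment of primary human skin keratinocyte/fibroblast co-cultures; gain or loss fitted against DMSO, with parallel SRB staining (0.1% SRB, 560 nm) for overt cytotoxicity.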

CD40, CD40 (gene 958) [5] = experiment: BSK_LPS_CD40: BioMAP Diversity Plus: LPS Assay for CD40 Biomarker Activity (AID 2283076); settings: primary human HUVEC with PBMC; actives raise or lower the signal
Summary of the method: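 Cells were dosed, incubated 24 h, then assayed for CD40 by ELISA. Gain or loss of signal was analysed relative to DMSO controls. The culture paired human umbilical vein endothelium with peripheral blood mononuclear cells.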

[6] = read-out: Interleukin-8 (IL8), CXCL8 (gene 3576); experiment: BSK_LPS_IL8: BioMAP Diversity Plus: LPS Assay for Interleukin-8 (IL8) Biomarker Activity (AID 2283078); settings: primary human HUVEC with PBMC; actives raise or lower the signal
Summary of the method: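 Readout is IL-8 by ELISA, taken 24 h after compounds were added to LPS-stimulated endothelial/PBMC co-cultures. Both increases and decreases relative to DMSO control were scored through bidirectional fitting.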

[7] = BSK_LPS_SRB: Viability Assessment in the BioMAP Diversity Plus: LPS Assay (AID 2283079); settings: primary human HUVEC with PBMC;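 further: total protein by sulforhodamine B absorbance as a cytotoxicity measure; measured one day after compound addition; fitted in both directions against DMSO so loss or gain of signal counts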
Summary of the method: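 Readout is SRB absorbance at 560 nm (0.1% stain, TCA-fixed parallel cultures) as a total-protein cytotoxicity measure. Cells: primary human umbilical vein endothelium plus peripheral blood mononuclear cells, 24 h after chemical exposure; DMSO served as baseline.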

[8] = read-out: Interleukin-1 alpha (IL1a), IL1A (gene 3552); experiment: BSK_LPS_IL1a: BioMAP Diversity Plus: LPS Assay for Interleukin-1 alpha (IL1a) Biomarker Activity (AID 2283080); settings: primary human HUVEC with PBMC; actives raise or lower the signal
Summary of the method: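 ELISA read-out of IL-1 alpha from a human primary vascular co-culture (endothelium plus PBMC) under LPS, sampled 24 hours post-dosing. Activity was fitted in both directions relative to DMSO controls.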

[9] = read-out: Monocyte Chemoattractant Protein-1 (MCP1), CCL2 (gene 6347); experiment: BSK_LPS_MCP1: BioMAP Diversity Plus: LPS Assay for Monocyte Chemoattractant Protein-1 (MCP1) Biomarker Activity (AID 2283081); settings: primary human HUVEC with PBMC; actives raise or lower the signal;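 on AC50: secreted MCP-1 protein quantified by ELISA in culture supernatant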
Summary of the method: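 Human endothelial–PBMC co-cultures were dosed with chemical, then LPS-driven MCP-1 levels were quantified by ELISA at 24 h. Activity in either direction was fitted versus DMSO negative control.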

[10] = BSK_LPS_PGE2: BioMAP Diversity Plus: LPS Assay for Prostaglandin E2 (PGE2) Biomarker Activity (AID 2283082); settings: primary human HUVEC with PBMC; actives raise or lower the signal;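 on AC50: secreted prostaglandin E2 measured by ELISA in LPS-stimulated co-culture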
Summary of the method: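 Compounds were added to the LPS co-culture of endothelium and PBMC, and PGE2 was measured by ELISA after 24 h. Responses in either direction were fitted with DMSO as baseline.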

[11] = read-out: Macrophage colony-stimulating factor (MCSF), CSF1 (gene 1435); experiment: BSK_LPS_MCSF: BioMAP Diversity Plus: LPS Assay for Macrophage colony-stimulating factor (MCSF) Biomarker Activity (AID 2283083); settings: primary human HUVEC with PBMC; actives raise or lower the signal
Summary of the method: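 ELISA readout of M-CSF after 24 h compound exposure in a human endothelial/PBMC co-culture. Activity, in either direction, is fitted relative to DMSO vehicle.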

[12] = read-out: Tumor necrosis factor (Homo sapiens) (UniProt P01375); experiment: BSK_LPS_TNFa: BioMAP Diversity Plus: LPS Assay for Tumour Necrosis Factor alpha (TNFa) Biomarker Activity (AID 2283085); settings: primary human HUVEC with PBMC; actives raise or lower the signal;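 on AC50: TNFa protein level quantified by ELISA in the co-culture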
Summary of the method: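 Cells (umbilical vein endothelium plus peripheral blood mononuclear cells) were dosed with chemical, incubated 24 h, then TNFa was quantified by ELISA; values derive from bidirectional fitting with DMSO as baseline.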

[13] = read-out: Vascular cell adhesion molecule 1 (VCAM1), VCAM1 (gene 7412); experiment: BSK_LPS_VCAM1: BioMAP Diversity Plus: LPS Assay for Vascular cell adhesion molecule 1 (VCAM1) Biomarker Activity (AID 2283086); settings: primary human HUVEC with PBMC; actives raise or lower the signal
Summary of the method: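 Cells are dosed in an LPS-stimulated endothelial/mononuclear co-culture and, after 24 h, VCAM-1 is quantified by ELISA. Activity in either direction is fitted relative to the DMSO negative control.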

CD38, CD38 (gene 952) = experiment: BSK_SAg_CD38: BioMAP Diversity Plus: SAg Assay for CD38 Biomarker Activity (AID 2283087); settings: primary human HUVEC with PBMC; actives raise or lower the signal
Summary of the method: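 CD38 quantified by ELISA (fluorescence) in a superantigen-activated endothelial cell–PBMC co-culture at 24 h post-dose. Activity fitted in both directions relative to DMSO; parallel SRB and Alamar Blue cytotoxicity read-outs.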

CD40, CD40 (gene 958) [14] = experiment: BSK_SAg_CD40: BioMAP Diversity Plus: SAg Assay for CD40 Biomarker Activity (AID 2283088); settings: primary human HUVEC with PBMC; actives raise or lower the signal
Summary of the method: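 Compounds were dosed onto a human primary endothelial–PBMC co-culture, and after 24 h CD40 was quantified by ELISA using a fluorescence signal. Activity in either direction was fitted relative to DMSO.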

[15] = read-out: Monocyte Chemoattractant Protein-1 (MCP1), CCL2 (gene 6347); experiment: BSK_SAg_MCP1: BioMAP Diversity Plus: SAg Assay for Monocyte Chemoattractant Protein-1 (MCP1) Biomarker Activity (AID 2283090); settings: primary human HUVEC with PBMC; actives raise or lower the signal
Summary of the method: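 Values derive from bidirectional fitting of ELISA-measured MCP1 against DMSO controls. Readings were taken 24 h after dosing human vascular endothelial cells co-cultured with peripheral blood mononuclear cells under superantigen stimulation.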

[16] = read-out: Tissue Factor, F3 (gene 2152); experiment: BSK_LPS_TissueFactor: BioMAP Diversity Plus: LPS Assay for Tissue Factor Biomarker Activity (AID 2283084); settings: primary human HUVEC with PBMC; actives raise or lower the signal
Summary of the method: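 ELISA signal for cell-surface Tissue Factor (CD142) was read 24 h after compound dosing of an LPS-stimulated human endothelial–PBMC primary co-culture. Gain or loss of signal was scored relative to DMSO.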

CD69, CD69 (gene 969) = experiment: BSK_SAg_CD69: BioMAP Diversity Plus: SAg Assay for CD69 Biomarker Activity (AID 2283089); settings: primary human HUVEC with PBMC; actives raise or lower the signal;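 on AC50: cell surface CD69 protein quantified by ELISA with fluorescence detection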
Summary of the method: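 Values derive from bidirectional fitting relative to DMSO vehicle. Cells: umbilical vein endothelium plus peripheral blood mononuclear cells, treated 24 h before fluorescent ELISA for CD69.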

[17] = read-out: E-selectin (Homo sapiens) (UniProt P16581); experiment: BSK_LPS_Eselectin: BioMAP Diversity Plus: LPS Assay for Eselectin Biomarker Activity (AID 2283077); settings: primary human HUVEC with PBMC; actives raise or lower the signal
Summary of the method: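 Primary human vascular co-culture (endothelium plus PBMC) was dosed with chemical, then E-selectin quantified by ELISA at 24 h. Endpoint values derive from bidirectional curve fitting relative to DMSO.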

Measured: AC50

Tumor necrosis factor (Homo sapiens), sequence (P01375 whole entry, looked up): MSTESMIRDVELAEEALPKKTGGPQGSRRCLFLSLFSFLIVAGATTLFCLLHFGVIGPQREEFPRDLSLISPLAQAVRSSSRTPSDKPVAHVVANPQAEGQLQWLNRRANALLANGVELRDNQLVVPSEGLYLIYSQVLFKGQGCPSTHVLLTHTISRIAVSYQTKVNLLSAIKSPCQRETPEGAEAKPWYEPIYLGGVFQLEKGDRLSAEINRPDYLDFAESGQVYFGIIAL
E-selectin (Homo sapiens), sequence (P16581 whole entry, looked up): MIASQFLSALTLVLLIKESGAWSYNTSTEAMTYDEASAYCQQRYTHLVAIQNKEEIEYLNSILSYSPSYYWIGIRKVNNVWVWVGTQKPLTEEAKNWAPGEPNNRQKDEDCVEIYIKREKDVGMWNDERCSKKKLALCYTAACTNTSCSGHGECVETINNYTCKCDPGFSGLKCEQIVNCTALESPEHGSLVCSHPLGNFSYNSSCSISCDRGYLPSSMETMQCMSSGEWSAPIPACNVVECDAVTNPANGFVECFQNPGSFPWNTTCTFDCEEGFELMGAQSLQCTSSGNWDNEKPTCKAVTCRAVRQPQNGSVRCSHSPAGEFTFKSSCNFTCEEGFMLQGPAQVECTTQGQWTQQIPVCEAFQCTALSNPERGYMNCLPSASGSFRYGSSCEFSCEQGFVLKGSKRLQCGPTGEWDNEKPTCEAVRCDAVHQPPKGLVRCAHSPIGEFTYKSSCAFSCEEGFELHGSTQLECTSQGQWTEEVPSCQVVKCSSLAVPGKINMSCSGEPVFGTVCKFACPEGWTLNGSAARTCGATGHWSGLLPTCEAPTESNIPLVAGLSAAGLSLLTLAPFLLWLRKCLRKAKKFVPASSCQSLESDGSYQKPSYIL

Nc1ccc(-c2ccc(N)cc2)cc1
active: [10] 8.27 µM
not listed: [16] | CD69, CD69 (gene 969) | [17]
inactive: all other assays above

Cc1cc2c3c(c1)C(c1ccccc1)=N[C@@H](NC(=O)c1ccncc1)C(=O)N3CC2
active: CD40, CD40 (gene 958) [5] 3.97 µM | [8] 3.97 µM | [11] 4.6 µM | [12] 7.3 µM | CD38, CD38 (gene 952) 11.8 µM | CD40, CD40 (gene 958) [14] 20 µM | [15] 20 µM
not listed: [16] | CD69, CD69 (gene 969) | [17]
inactive: all other assays above

Cc1ccccc1CO[C@@H]1C[C@@]2(C(C)C)CC[C@]1(C)O2
not listed: CD69, CD69 (gene 969) | [17]
inactive: all other assays above

ClC1=C(Cl)[C@]2(Cl)[C@@H]3[C@H]4C[C@H]([C@@H]5O[C@H]45)[C@@H]3[C@@]1(Cl)C2(Cl)Cl
active: [7] 7.24 µM | [12] 4.16 µM | CD40, CD40 (gene 958) [14] 8.47 µM
not listed: [13] | [17]
inactive: all other assays above

ClC1=C(Cl)[C@]2(Cl)[C@@H]3[C@@H]4C[C@@H]([C@H]5O[C@@H]45)[C@@H]3[C@@]1(Cl)C2(Cl)Cl
active: [12] 3.05 µM | [13] 14.4 µM | CD38, CD38 (gene 952) 14.4 µM | CD40, CD40 (gene 958) [14] 11.2 µM
not listed: [16] | CD69, CD69 (gene 969)
inactive: all other assays above

CCOCCOC(C)=O
not listed: [16] | CD69, CD69 (gene 969)
inactive: all other assays above

CCC(C)c1cc([N+](=O)[O-])cc([N+](=O)[O-])c1O (stereo not given)
active: [3] 11.6 µM | [4] 12.6 µM | [17] 27 µM | [6] 27.5 µM | [7] 20 µM | [8] 29.2 µM | [9] 15 µM | [10] 6.51 µM | [11] 20 µM | [13] 20 µM | CD38, CD38 (gene 952) 18.7 µM | CD40, CD40 (gene 958) [14] 14.3 µM | CD69, CD69 (gene 969) 12.4 µM | [15] 23.5 µM
inactive: [1] | [2] | [16] | [12]

O=S(=O)(O)C(F)(F)C(F)(F)C(F)(F)C(F)(F)C(F)(F)C(F)(F)F
active: [6] 14.6 µM and 43.9 µM
inactive: [1] | [2] | [3] | [4] | CD40, CD40 (gene 958) [5] | [6] | [7] | [8] | [9] | [10] | [11] | [12] | [13] | CD38, CD38 (gene 952) | CD40, CD40 (gene 958) [14] | [15]

CCOC(=O)C(O)(c1ccc(Cl)cc1)c1ccc(Cl)cc1
inactive: [1] | [2] | [3] | [4] | [10]
active: CD40, CD40 (gene 958) [5] 26.1 µM | [17] 31.5 µM | [6] 35.2 µM | [7] 34.2 µM | [8] 30.3 µM | [9] 39.1 µM | [11] 28.2 µM | [12] 39.3 µM | [13] 34 µM | CD38, CD38 (gene 952) 29.4 µM | CD40, CD40 (gene 958) [14] 30.4 µM | [15] 35.2 µM

Cc1cc(O)ccc1Cl
not listed: [16]
inactive: all other assays above
